Hits are enriched below; roughly 4.1% of the tested compounds scored in any of these assays.
ALR H2O2 inh: inhibitors of human ALR sulfhydryl oxidase, primary screen, biochemical, H2O2 detection, HRP-luminol luminescence, single point. FAD-linked sulfhydryl oxidase ALR (Homo sapiens), P55789. purified ALR, DTT oxidation. inhibition, % (test concentration not listed). 290,000 compounds, 3.8% hits;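 active = mean replicate inhibition above about 79%, with every replicate also reaching it, limit read from the data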
PolyA inh: polyadenylation inhibitors in yeast reporter cells, primary screen, luminescence, S. cerevisiae. activity score, % at 12 µM. S. cerevisiae SKY197-pL101 polyadenylation reporter, beta-gal luminescence; efflux-impaired pdr1/pdr3 knockout yeast; score 100 = 6 SD above DMSO. 300,000 compounds, 0.02% hits. AID 1875, 2009;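 active = lowest replicate activity score at least 50, where 100 means six control SD above control mean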;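 note: yeast exposed to compound for 9 h at 30 °C; higher score means more reporter readthrough which indicates perturbed polyadenylation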
PfM18AAP inh: PfM18AAP inhibitors, malaria aminopeptidase, primary screen, biochemical, QFRET, recombinant enzyme; M18 aspartyl aminopeptidase (Plasmodium falciparum 3D7); H-Glu-NHMec fluorogenic cleavage; inhibition, % at 7.35 µM; 290,000 compounds, 1.2% hits; AID 1822, 2009;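 active = inhibition above the campaign mean inhibition over all tested compounds plus 3 SD, cut at about 28% in these data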;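 note: 0% = plate median of test compound wells and 100% = 2 mM ZnCl2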
IDE cell inh: human IDE inhibitors in live cells, primary screen, fluorescence polarization, HEK cells, FAbetaB substrate | Insulin-degrading enzyme (Homo sapiens), P14735 | FAbetaB cleavage | inhibition, % at 5.59 µM | 320,000 compounds, 0.41% hits;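 active = percent inhibition above the average of all tested compounds plus 3 SD, set per screening campaign, cut at about 16% in these data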;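 note: IDE supplied by intact live HEK cells; FP after avidin binding of uncleaved biotin substrate so inhibition keeps polarization high; 0% = DMSO wells and 100% = 60 µM reference IDE inhibitor Ii1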
Target sequence (P14735 whole entry, looked up): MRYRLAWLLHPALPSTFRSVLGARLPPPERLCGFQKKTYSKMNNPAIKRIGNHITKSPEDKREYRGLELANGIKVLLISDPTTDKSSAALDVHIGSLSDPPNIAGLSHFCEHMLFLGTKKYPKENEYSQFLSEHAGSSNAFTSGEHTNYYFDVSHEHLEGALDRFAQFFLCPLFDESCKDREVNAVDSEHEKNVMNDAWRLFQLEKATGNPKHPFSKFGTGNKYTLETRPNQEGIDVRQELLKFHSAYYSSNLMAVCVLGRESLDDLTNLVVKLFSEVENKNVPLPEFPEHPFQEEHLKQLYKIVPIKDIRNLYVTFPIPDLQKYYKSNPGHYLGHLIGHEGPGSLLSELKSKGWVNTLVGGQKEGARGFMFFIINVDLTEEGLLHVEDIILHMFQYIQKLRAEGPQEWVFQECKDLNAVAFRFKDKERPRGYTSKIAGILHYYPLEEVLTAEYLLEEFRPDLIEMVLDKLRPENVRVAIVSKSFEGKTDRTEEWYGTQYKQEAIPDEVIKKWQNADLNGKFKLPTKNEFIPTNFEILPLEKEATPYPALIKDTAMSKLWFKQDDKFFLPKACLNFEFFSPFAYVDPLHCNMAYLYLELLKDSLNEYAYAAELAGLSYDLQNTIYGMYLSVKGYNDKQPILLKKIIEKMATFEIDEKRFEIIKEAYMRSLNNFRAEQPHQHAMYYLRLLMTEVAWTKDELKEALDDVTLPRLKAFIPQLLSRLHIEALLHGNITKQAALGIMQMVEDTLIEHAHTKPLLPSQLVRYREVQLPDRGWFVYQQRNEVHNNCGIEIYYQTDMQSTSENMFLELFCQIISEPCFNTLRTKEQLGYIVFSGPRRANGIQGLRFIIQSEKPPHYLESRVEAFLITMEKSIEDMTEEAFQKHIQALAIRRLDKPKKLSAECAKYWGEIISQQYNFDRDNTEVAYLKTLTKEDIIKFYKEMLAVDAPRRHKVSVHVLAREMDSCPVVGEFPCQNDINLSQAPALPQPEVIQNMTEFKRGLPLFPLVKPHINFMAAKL
CaV13 ICDI inh: Disruptors of the CACNA1D IQ motif to Ca2+-dependent inactivation inhibitor domain association, primary screening, Förster resonance energy transfer in intact living …. HEK cells, CFP/YFP FRET ICDI-IQ, plate reader, 10 min; percent FRET-ratio fall versus neutral wells. inhibition, % at 12.3 µM. 340,000 compounds, 0.098% hits. AID 743397;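 active = mean replicate inhibition of at least 30% and at least 1% of replicates passing that level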;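 note: 0% = median of the neutral control wells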
IDE cell activ: human IDE activators in live cells, primary screen, fluorescence polarization, HEK cells, FAbeta-B substrate. Insulin-degrading enzyme (Homo sapiens), P14735. FAbeta-B cleavage; 0% vehicle, 100% cell-free pure enzyme wells. activation, % at 5.96 µM. 340,000 compounds, 0.073% hits;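 active = activation above the mean of all tested compounds plus 3 SD, set per screening campaign, cut at about 17% in these data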
* marks the source's active call; other numbers are inactive results; u = inconclusive; x = not tested or not shown.

SMILES	ALR H2O2 inh	PolyA inh	PfM18AAP inh	IDE cell inh	CaV13 ICDI inh	IDE cell activ
C=CS(=O)(=O)N(C(=C)C(=O)OC)S(C)(=O)=O	x	x	x	x	-5.2	x
CCn1nc(NS(=O)(=O)c2ccccc2)c2cc3cc(C)ccc3nc21	80.7*	-7.6	4.8	2.2	-7.4	3.8
COC(=O)Nc1sc2c(c1C(N)=O)CCC(C)C2 (centres undefined)	-5.3	-9.1	48.5*	-1.6	-6.2	0.9
CCOc1cc(/C=N/NC(=O)C(N)=O)cc(Br)c1O	91.0*	19.9	3.1	-3.6	-3.8	7.3
COc1ccc(Cl)cc1NC(=O)C(C)OC(=O)Cn1cc(C(F)(F)F)ccc1=O (centres undefined)	-3.2	x	x	0.5	-2.0	2.6
FC(F)(F)c1ccc(-c2n[nH]c(=S)o2)nc1	12.6	6.7	3.5	3.7	-5.1	-1.2
COC(=O)[C@]12C[C@H](CC(=O)N3CCSCC3)C(=O)N(CCC3=CCCCC3)C1=C[C@H](COCc1ccccc1)O[C@@H]2C	x	x	x	x	-7.2	x
Cc1nn(-c2ccccc2)c2sc(-c3n[nH]c(=S)o3)cc12	97.8*	-16.2	0.5	5.0	-5.1	2.0
Cc1cc(C)nc(-n2nc(C)cc2Nc2ccccc2)n1	98.3*	-16.0	-1.2	1.0	-0.1	-0.3
Cc1ccc2nc3n(c(=O)c2c1)-c1ccccc1C(=O)NC3Cc1ccc(O)cc1 (centres undefined)	10.2	x	x	4.4	-10.3	x
CC1CCCCN1CCNC(=O)c1ccc2c(=O)n(Cc3ccc(Cl)cc3)c(=S)[nH]c2c1 (centres undefined)	4.5	-0.6	1.7	2.7	-17.3	3.4
COc1ccc(C(=O)NC(=S)NNC(=O)c2ccncc2)cc1Br	99.1*	x	x	-0.1	-3.2	-4.7
Cc1ccc(NC2=C(NCCO)C(=O)c3ccccc3C2=O)cc1	99.6*	2.1	-2.6	-0.6	-7.1	7.1
Cc1ccc(OCCCC(=O)ON=C(N)c2ccccc2C)cc1	-5.3	x	x	0.5	-3.5	2.4
COc1ccc(OC)c(CN2CCN(C(=O)c3ccc(C)c(S(=O)(=O)Nc4ccccc4OC)c3)CC2)c1	x	x	x	x	-3.7	1.9
Cc1cc(NC(=O)c2cccs2)n(-c2ccccc2)n1	86.2*	11.1	-4.5	-0.7	-5.7	4.7
CC(Oc1ccc2ccc(=O)oc2c1)C(=O)c1ccccc1 (centres undefined)	-7.2	-8.4	-2.3	2.9	-5.0	-2.0
CC(C)CCN1C(=O)c2ccc(C(=O)Nc3ccccc3C(=O)O)cc2C1=O	97.6*	-10.9	2.5	x	-19.3	6.4
O=C(Nc1ccccc1C(=O)N1CCCCC1)NC1CCCCC1	-6.1	u	2.3	1.4	-2.3	2.9
Cc1nc2c(C(=O)NCCc3ccccc3Cl)c[nH]n2c(=O)c1Cl	98.7*	-6.1	-1.0	-0.4	-8.0	2.6
Oc1ccccc1/C=N/n1c(-c2ccccc2)n[nH]c1=S	97.5*	-9.0	26.3	-1.9	-2.0	-5.9
COc1ccc(-c2nc(CSCC(=O)N3CCc4ccccc4C3)c(C)o2)cc1OC	98.5*	16.0	2.8	4.0	-1.9	1.9
O=C(CCn1cnnn1)N1CCCC(Nc2ccc(F)cc2)C1 (centres undefined)	98.3*	5.7	8.0	7.6	-2.1	0.4
CCOC(=O)N1CCC(NC(=O)CS(=O)Cc2nc(-c3ccccc3C)oc2C)CC1 (centres undefined)	99.1*	10.1	-20.4	0.3	-7.2	1.2
CC(C)(O)c1cc2ccc(C#Cc3ccsc3)cc2c(=O)o1	-14.1	x	x	1.1	-6.0	-1.2
SMILES	ALR H2O2 inh	PolyA inh	PfM18AAP inh	IDE cell inh	CaV13 ICDI inh	IDE cell activ
O=C(O)c1cccc(Oc2ccc([N+](=O)[O-])cc2)c1	1.5	x	0.8	3.1	-4.7	2.6
CN(CC(=O)NCc1cccs1)S(=O)(=O)c1cccc2cccnc12	94.0*	-0.1	0.3	4.7	11.0	2.5
CC(=O)Nc1c(-c2cc(=O)oc3cc(C)ccc23)oc2ccccc12	x	6.2	0.5	x	-16.4	4.8
NC(=S)Cc1ccc(Cl)cc1Cl	1.9	2.8	-6.4	7.6	-20.1	7.9
Cc1cc(C)c(C)c(S(=O)(=O)NCc2ccc(C(=O)N3CCOCC3)cc2)c1C	0.1	-5.2	2.5	2.0	-4.7	-4.6
CCOC(=O)c1cc(C#N)c(SCC(=O)OC)[nH]c1=O	99.3*	-9.0	3.5	6.1	-1.4	3.9
CCn1c(SCC(=O)c2ccccc2)nnc1-c1cnccn1	51.2	-5.8	-4.3	-3.1	-3.0	6.5
O=C(NCC1CCCO1)c1cn(-c2ccccc2)nc1-c1ccc(F)cc1 (centres undefined)	-8.0	19.0	-4.0	2.6	-2.5	7.1
COc1ccc2nc(C)cc(SCC(=O)NNC(=O)COc3ccccc3)c2c1	0.0	-0.6	19.7	-1.8	-3.0	-2.8
Cc1ccc(-c2nc3ncccn3c2Nc2ccc3c(c2)OCCO3)o1	98.9*	-7.3	11.9	-1.8	-4.8	1.3
CC(=O)Nc1ccc2c(c1)nc1n2CCSC1	99.3*	-22.2	-7.1	1.6	-6.3	-1.9
COCCCn1c(-c2ccc(Cl)cc2)n[nH]c1=S	94.8*	-0.8	23.8	2.6	-4.8	0.4
C=CCn1c(-c2cc(OC)c(OC)c(OC)c2)n[nH]c1=S	0.8	-2.0	3.1	-2.2	-6.0	1.4
Cc1ccc(NC(=O)c2cccc(Oc3ccc([N+](=O)[O-])cc3)c2)c(C(=O)O)c1	97.4*	11.9	6.5	1.1	-6.0	4.2
COc1cccc(OC)c1NC(=O)C1CCCN1C(=O)Nc1ccccc1Cl (centres undefined)	x	-4.2	1.9	x	-4.6	1.8
O=C(CC1C(=O)Nc2ccccc2N1CC(=O)N1CCCC1)Nc1ccc(Br)cc1 (centres undefined)	97.7*	x	x	2.2	-5.9	1.2
O=C(c1ccc(NS(=O)(=O)c2ccccc2)cc1)N1CCOCC1	-4.7	-4.5	-4.1	5.2	-6.7	2.5
C=CCn1c(C(C)NC(=O)c2cccc(C)c2)n[nH]c1=S (centres undefined)	93.0*	1.9	20.4	0.8	-5.1	-0.4
N#Cc1c(-c2ccccc2)cc(-c2cccs2)nc1SCC(=O)O	98.6*	-19.2	3.6	0.1	-17.8	2.9
CC(C)(C)/C(O)=C(/C#N)c1nc2ccccc2[nH]1	0.8	-0.9	4.9	-4.3	-7.4	-0.1
O=C(NCC1CCCO1)c1ccc2c(c1)N(Cc1ccccc1)CCS2 (centres undefined)	98.7*	3.5	10.0	7.5	-4.5	5.5
C#CCOCCOCCOCCNc1nc(N2CCN(C(=O)CCCCCCCCCCNC(=O)Cn3cc(C[C@@H](C)O)nn3)CC2)nc(N2CCN(C(=O)CCCCCCCCCCNC(=O)[C@H](CCCCN)n3cc(CCCC(=O)O)nn3)CC2)n1	-30.8	x	x	7.0	-11.5	3.2

Screens: PubChem BioAssay, several laboratories
